Data on 15 molecules can be found in PubChem BioAssay (Tox21).

Values joined by “and” are separate entries in the source; they are usually repeats but may differ in a detail not shown here. Equal entries are not always repeated. Inconclusive results are not listed. Some structures have more than one record in an assay (separate samples or runs), and their calls can disagree. Active and inactive are the calls of the source. Unless noted, calls follow the shape of the dose curve; as a rule, active = well fitted curve in the direction sought with a large enough effect in the repeat runs; inconclusive = weak or mixed curves; inactive = no such curve, though single readings can be large; an effect the other way counts as inactive or inconclusive.

Assay [1] deals with thyroid hormone receptor (rat, GH3 cells). In words: qHTS assay to identify small molecule agonists of the thyroid receptor (TR) signaling pathway (AID 743066; calls by dose curve). On the technique in general: Quantitative high-throughput screening tests each substance at several concentrations.
Assay [2] is described as follows: qHTS assay to identify small molecule antagonists of the estrogen receptor alpha (ER-alpha) signaling pathway - cell viability counter screen (AID 743074; calls by dose curve;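 also: HEK293 cells carrying ER-alpha-UAS-bla reporter stimulated with 17beta-estradiol; nearly all actives have a fitted effect of over 45% in size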; also: potency is read from the fitted curve at half-maximal effect).
The nature of assay [3]: qHTS assay to identify small molecule antagonists of the estrogen receptor alpha (ER-alpha) signaling pathway using the BG1 cell line - cell viability counter screen (AID 743081).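 Also: compound given together with 17beta-estradiol as the ER stimulus; nearly all actives have a fitted effect of over 45% in size.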 Also: potency is read from the fitted curve at half-maximal effect.
Assay [4] addresses Aromatase (Homo sapiens) (UniProt P11511). In words: qHTS assay to identify aromatase inhibitors (AID 743083). Also: nearly all actives have a fitted effect of over 55% in size. Also: potency is read from the fitted curve at half-maximal effect.
The nature of assay [5]: qHTS assay to identify aromatase inhibitors - cell viability counter screen (AID 743084).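 Also: cells stimulated with testosterone during compound exposure; nearly all actives have a fitted effect of over 55% in size.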 Also: potency is read from the fitted curve at half-maximal effect.
Assay [6] has as its target Aryl hydrocarbon receptor (Homo sapiens) (UniProt P35869). Description: qHTS assay to identify small molecule that activate the aryl hydrocarbon receptor (AhR) signaling pathway (AID 743085). Also: nearly all actives have a fitted effect of over 15% in size. Also: potency is read from the fitted curve at half-maximal effect.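 As to activation: HG2L7.5c1 human HepG2 liver cells with stably integrated DRE-driven firefly reporter; series mostly up to about 70 µM.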 The essentials:
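Steps: seed HepG2-AhR-luc cells; allow 5 h at 37C; pin-transfer test compound or vehicle; incubate 24 h at 37C; add viability dye (30 min, 37C) and read fluorescence; add luciferase substrate (30 min, RT) and read luminescence.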

Assay [7] is described as follows: qHTS assay to identify small molecule that activate the aryl hydrocarbon receptor (AhR) signaling pathway - cell viability counter screen (AID 743086). Also: nearly all actives have a fitted effect of over 45% in size. Also: potency is read from the fitted curve at half-maximal effect. The essentials: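 Cytotoxicity counter screen: CellTiter-Fluor signal (30 min, 37 C) in 4000 HepG2 cells/well carrying the DRE-luciferase reporter, following 24 h compound exposure at 37 C.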
Assay [8] in a line: qHTS assay to identify small molecule antagonists of the peroxisome proliferator-activated receptor gamma (PPARg) signaling pathway - cell viability counter screen (AID 743194). Also: nearly all actives have a fitted effect of over 55% in size. Also: potency is read from the fitted curve at half-maximal effect. The essentials: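 Viability was measured as CellTiter-Glo luminescence in GeneBLAzer PPARg UAS-bla HEK293H cells. These cells had been exposed 17 h at 37 C to compounds together with rosiglitazone at 50 nM final, with the beta-lactamase readout taken in the same wells.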

Assay [9] in a line: qHTS assay for small molecule agonists of the antioxidant response element (ARE) signaling pathway (AID 743202; active = well fitted activation curve with a large enough effect in the signal ratio in the repeat runs, not every such curve was filed as active; the % refers to the signal ratio; also: potency is read from the fitted curve at half-maximal effect). The procedure, abridged:
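An ARE-responsive beta-lactamase gene stably integrated in HepG2 cells serves as reporter. After 5 h plating and 16 h compound incubation at 37 C, fluorescence of the B/G FRET substrate was measured.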

Assay [10] in a line: qHTS assay for small molecule agonists of the antioxidant response element (ARE) signaling pathway - cell viability counter screen (AID 743203; calls by dose curve; also: nearly all actives have a fitted effect of over 55% in size; also: potency is read from the fitted curve at half-maximal effect). The procedure, abridged:
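CellSensor ARE-bla HepG2 cells, 2,000 per well, rested 5 hrs at 37C/5% CO2, then exposed to compound in DMSO for 16 hrs; viability read as CellTiter-Glo luminescence after 30 min at room temperature, in the reporter wells.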

Assay [11] can be described thus: qHTS assay for small molecule activators of the heat shock response signaling pathway - cell viability counter screen (AID 743209). Also: nearly all actives have a fitted effect of over 50% in size. The procedure, abridged:
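CellSensor HSE-bla HeLa cells, plated overnight at 37 C/5% CO2, were exposed to compounds in DMSO for 5 h at 37 C. Viability was then read in the same wells by CellTiter-Glo luminescence after 30 min at room temperature.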

The nature of assay [12]: qHTS assay to identify small molecule agonists of the peroxisome proliferator-activated receptor delta (PPARd) signaling pathway - cell viability counter screen (AID 743211). Also: nearly all actives have a fitted effect of over 55% in size. Also: potency is read from the fitted curve at half-maximal effect. The procedure, abridged: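 Viability of GeneBLAzer PPARd UAS-bla HEK293H cells was assessed after 17 h compound incubation at 37C, using CellTiter-Glo reagent added after the reporter read and luminescence recorded 30 min later.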

The nature of assay [13]: qHTS assay for small molecule activators of the heat shock response signaling pathway (AID 743210; active = well fitted activation curve with a large enough effect in the signal ratio in the repeat runs, with a control signal flat, not every such curve was filed as active; the % refers to the signal ratio;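 also: HeLa cells with beta-lactamase reporter driven by heat shock elements; series mostly up to about 63 µM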). The procedure, abridged:
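In HSE-bla HeLa cells, 5 h compound incubation (37 C) precedes addition of LiveBLAzer B/G substrate; after 2.5 h at room temperature, fluorescence intensity indicates reporter induction.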

Assay [14] deals with Peroxisome proliferator-activated receptor gamma (Homo sapiens) (UniProt P37231). In words: qHTS assay to identify small molecule agonists of the peroxisome proliferator-activated receptor gamma (PPARg) signaling pathway (AID 743094; active = well fitted activation curve with a large enough effect in the signal ratio in the repeat runs, not every such curve was filed as active; the % refers to the signal ratio). The procedure, abridged: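 GeneBLAzer PPARg UAS-bla HEK293H cells carrying a stably integrated beta-lactamase reporter were pre-incubated 5 h at 37C, then exposed to compounds in DMSO for 17 h at 37C; LiveBLAzer B/G FRET substrate was added for 1 h at room temperature and fluorescence read.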

The target in assay [15] is Estrogen receptor (Homo sapiens) (UniProt P03372). In words: qHTS assay to identify small molecule agonists of the estrogen receptor alpha (ER-alpha) signaling pathway using the BG1 cell line (AID 743079). Also: nearly all actives have a fitted effect of over 20% in size. Also: potency is read from the fitted curve at half-maximal effect.
Assay [16] addresses Peroxisome proliferator-activated receptor gamma (Homo sapiens) (UniProt P37231). In words: qHTS assay to identify small molecule antagonists of the peroxisome proliferator-activated receptor gamma (PPARg) signaling pathway (AID 743191; calls by dose curve; also: series mostly up to about 63 µM; nearly all actives have a fitted effect of over 30% in size). The procedure, abridged:
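Beta-lactamase reporter under UAS control in HEK293H PPARg-bla cells; compound treatment 17 h at 37C. Read-out: fluorescence intensity after 1 h room-temperature incubation with LiveBLAzer B/G FRET substrate.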

Assay [17] addresses Estrogen receptor (Homo sapiens) (UniProt P03372). Description: qHTS assay to identify small molecule agonists of the estrogen receptor alpha (ER-alpha) signaling pathway (AID 743075; calls by dose curve;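 also: HEK293 GripTite cells with ER-alpha and UAS-driven beta-lactamase reporter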).

Sequence of Aryl hydrocarbon receptor (Homo sapiens) (P35869 whole entry, looked up): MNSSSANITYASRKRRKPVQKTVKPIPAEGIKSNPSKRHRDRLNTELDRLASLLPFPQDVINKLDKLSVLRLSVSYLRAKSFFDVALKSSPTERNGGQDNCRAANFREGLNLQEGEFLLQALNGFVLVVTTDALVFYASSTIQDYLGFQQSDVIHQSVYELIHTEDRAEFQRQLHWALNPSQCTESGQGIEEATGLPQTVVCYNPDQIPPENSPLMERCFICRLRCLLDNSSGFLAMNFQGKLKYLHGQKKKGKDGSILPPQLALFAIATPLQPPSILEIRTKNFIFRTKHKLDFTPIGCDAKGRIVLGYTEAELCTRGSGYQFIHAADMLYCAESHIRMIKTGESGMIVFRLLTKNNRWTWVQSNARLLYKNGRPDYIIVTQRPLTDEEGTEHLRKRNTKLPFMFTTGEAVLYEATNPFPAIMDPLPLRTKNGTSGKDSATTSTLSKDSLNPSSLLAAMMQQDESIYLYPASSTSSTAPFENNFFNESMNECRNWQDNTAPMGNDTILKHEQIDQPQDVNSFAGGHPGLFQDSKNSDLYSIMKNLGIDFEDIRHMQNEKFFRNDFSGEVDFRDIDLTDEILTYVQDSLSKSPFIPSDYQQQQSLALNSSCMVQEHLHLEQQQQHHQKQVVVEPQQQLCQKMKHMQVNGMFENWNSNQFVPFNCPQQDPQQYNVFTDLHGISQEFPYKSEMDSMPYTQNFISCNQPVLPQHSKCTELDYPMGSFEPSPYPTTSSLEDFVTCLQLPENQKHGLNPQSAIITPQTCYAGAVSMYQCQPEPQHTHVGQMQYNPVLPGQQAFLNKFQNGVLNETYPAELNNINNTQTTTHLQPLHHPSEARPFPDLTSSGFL
Sequence of Peroxisome proliferator-activated receptor gamma (Homo sapiens) (P37231 whole entry, looked up): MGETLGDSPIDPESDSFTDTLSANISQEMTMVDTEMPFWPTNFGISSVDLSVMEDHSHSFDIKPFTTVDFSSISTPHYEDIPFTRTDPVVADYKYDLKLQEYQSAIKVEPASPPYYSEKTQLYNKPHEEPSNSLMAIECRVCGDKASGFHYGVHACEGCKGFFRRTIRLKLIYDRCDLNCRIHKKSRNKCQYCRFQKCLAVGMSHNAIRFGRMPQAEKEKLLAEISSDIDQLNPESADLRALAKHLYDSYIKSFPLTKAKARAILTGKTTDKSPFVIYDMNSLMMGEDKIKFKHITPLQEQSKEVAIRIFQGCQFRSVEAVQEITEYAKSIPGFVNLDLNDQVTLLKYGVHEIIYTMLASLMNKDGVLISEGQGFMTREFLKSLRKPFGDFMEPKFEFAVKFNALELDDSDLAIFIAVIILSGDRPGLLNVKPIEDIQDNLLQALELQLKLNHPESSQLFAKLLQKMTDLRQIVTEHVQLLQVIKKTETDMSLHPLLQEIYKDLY
Sequence of Aromatase (Homo sapiens) (P11511 whole entry, looked up): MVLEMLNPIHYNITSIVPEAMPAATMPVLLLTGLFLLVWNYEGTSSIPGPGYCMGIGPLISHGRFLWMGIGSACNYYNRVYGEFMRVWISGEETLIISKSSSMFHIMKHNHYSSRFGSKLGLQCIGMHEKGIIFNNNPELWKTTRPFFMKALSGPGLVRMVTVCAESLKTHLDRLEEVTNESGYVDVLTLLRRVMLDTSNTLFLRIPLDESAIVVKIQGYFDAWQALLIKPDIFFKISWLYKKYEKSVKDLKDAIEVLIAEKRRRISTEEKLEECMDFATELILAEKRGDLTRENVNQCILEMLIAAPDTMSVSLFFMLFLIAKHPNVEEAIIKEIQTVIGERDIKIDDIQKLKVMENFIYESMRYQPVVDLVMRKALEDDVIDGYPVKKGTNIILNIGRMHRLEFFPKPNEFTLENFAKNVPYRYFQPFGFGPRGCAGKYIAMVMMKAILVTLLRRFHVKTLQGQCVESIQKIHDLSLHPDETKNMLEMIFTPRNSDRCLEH
Sequence of Estrogen receptor (Homo sapiens) (P03372 whole entry, looked up): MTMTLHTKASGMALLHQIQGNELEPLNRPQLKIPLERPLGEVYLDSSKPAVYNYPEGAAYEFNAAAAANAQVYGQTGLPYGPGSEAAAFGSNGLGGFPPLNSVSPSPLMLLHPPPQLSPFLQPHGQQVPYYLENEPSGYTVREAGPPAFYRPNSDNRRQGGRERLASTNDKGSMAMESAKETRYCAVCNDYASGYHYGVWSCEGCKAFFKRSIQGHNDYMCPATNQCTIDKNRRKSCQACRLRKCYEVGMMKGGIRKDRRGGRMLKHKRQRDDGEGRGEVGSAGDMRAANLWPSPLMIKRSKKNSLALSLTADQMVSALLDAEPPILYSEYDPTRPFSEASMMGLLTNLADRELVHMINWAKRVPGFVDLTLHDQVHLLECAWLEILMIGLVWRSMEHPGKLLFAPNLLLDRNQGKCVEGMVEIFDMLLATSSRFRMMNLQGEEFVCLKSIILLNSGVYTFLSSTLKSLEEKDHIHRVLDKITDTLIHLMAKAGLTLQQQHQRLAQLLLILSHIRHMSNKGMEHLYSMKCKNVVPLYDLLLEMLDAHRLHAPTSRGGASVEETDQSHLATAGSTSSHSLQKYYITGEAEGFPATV

As to `CCCN[C@H]1CCc2nc(N)sc2C1`, the Potency result in assay [1], in assay [2], in assay [3], in assay [4], in assay [5] and in assay [6] was “inactive” each time. In addition, the Potency result in assay [7], in [8], in assay [9], in [10], in assay [11] and in assay [12] was “inactive” in each case.
As to `N[C@@H]1CONC1=O`, the Potency result in [3], in [4], in [5], in assay [6], in [7] and in [8] was “inactive” in each case. For the same molecule, the Potency entry in [9], in [10], in [11] and in [13] was “inactive” in each case.
For `CC(C)C(=O)c1c(C(C)C)nn2ccccc12`, the Potency entry in [1], in assay [3], in assay [4], in [5], in assay [6] and in assay [7] was “inactive” in each case. Moreover, the Potency entry in [14], in assay [8], in [9], in assay [10], in assay [13] and in assay [12] was “inactive” each time.
As to `CCC(=O)/C=C/C1C(C)=CCCC1(C)C` (configuration not stated), the Potency entry in assay [1], in assay [2], in assay [3], in [4], in assay [5] and in assay [6] was “inactive” in each case. For the same molecule, the Potency result in [7], in assay [14], in [8], in [9], in assay [10] and in assay [11] was “inactive” each time. The Potency result in [13] and in [12] was “inactive” in each case.
Take `CCc1cc(C(C)(C)C)c(O)c(C(C)(C)C)c1`: the Potency result in assay [1], in [2], in assay [3], in [4], in assay [5] and in [6] was “inactive” each time. Moreover, the Potency result in assay [7], in assay [14], in assay [8], in [9], in assay [10] and in assay [11] was “inactive” each time. The Potency entry in assay [13] and in assay [12] was “inactive” in each case.
As for `O`, the Potency result in assay [2], in assay [3], in assay [4], in assay [5], in assay [6] and in assay [7] was “inactive” in each case. Further, the Potency result in assay [8], in assay [9], in assay [10], in assay [11] and in [12] was “inactive” throughout.
As to `Nc1ccc2cc3ccccc3cc2c1`, the Potency entry in assay [1], in assay [3], in assay [4], in [8], in [10] and in assay [11] was “inactive” throughout. Also, the Potency entry in assay [12] is “inactive”. The Potency is 9.86 µM (active) and 24.3 µM (active) in [15]; 62.2 µM (active) and 8.63 µM (active) in assay [6].
For the molecule `C#CC(C)(CC)OC(=O)c1ccccc1C(=O)O` (configuration not stated), the Potency entry in assay [16], in [8], in assay [9], in assay [10], in [11] and in assay [13] was “inactive” throughout. In [12], the Potency result is “inactive”.
On to `O=C1CC2(CCCC2)CC(=O)N1CCCCN1CCN(c2ncccn2)CC1`, for which the Potency entry in assay [1], in [2], in [3], in [7], in assay [8] and in assay [10] was “inactive” throughout. Moreover, the Potency entry in assay [11], in assay [13] and in assay [12] was “inactive” in each case. Also, the Potency in assay [9] is 27.3 µM (active).
On to `Nc1cc(S(=O)(=O)O)cc2cc(S(=O)(=O)O)cc(O)c12`, for which the Potency entry in assay [2], in [3], in assay [4], in assay [5], in [6] and in assay [7] was “inactive” each time. Further, the Potency result in assay [14], in assay [8], in assay [9], in assay [10], in [11] and in [12] was “inactive” each time.
For the molecule `CNC1(C)C2CCC(C2)C1(C)C` (configuration not stated), the Potency result in [1], in [2], in assay [3], in [4], in [5] and in [7] was “inactive” throughout. Also, the Potency result in [14], in [8], in assay [9], in assay [10], in [11] and in [13] was “inactive” in each case. In [12], the Potency result was “inactive”.
For `CCN(CC)C(=S)SSC(=S)N(CC)CC`, the Potency result in [2] is “inactive and 39.8 µM (active)”; in assay [4] it was 168 nM (active) and 68.6 nM (active) and 55.8 nM (active); in assay [5], 86.3 nM (active) and 44.3 nM (active); in assay [9], 77 nM (active) and inactive; in assay [10], 27.9 µM (active) and inactive; in assay [12], 110 nM (active) and 44.7 nM (active) and 150 nM (active). Besides, the Potency entry in assay [17], in [3], in assay [6], in [8] and in [11] was “inactive” throughout.
With `Cc1c(O)cccc1C(=O)N[C@@H](CSc1ccccc1)[C@H](O)CN1C[C@H]2CCCC[C@H]2C[C@H]1C(=O)NC(C)(C)C`, the Potency entry in assay [1], in assay [6] and in [11] was “inactive” in each case. Also, the Potency in [2] was 53.5 µM (active); in [3] it was 18.8 µM (active) and 26.6 µM (active); in assay [4], 26.6 µM (active) and 23.7 µM (active); in assay [5], 7.5 µM (active) and 2.98 µM (active); in assay [7], 13.3 µM (active) and 11.9 µM (active); in assay [8] it was 21.3 µM (active) and 26.6 µM (active). The Potency in assay [10] is 15 µM (active) and 26.6 µM (active); in assay [12], 7.56 µM (active) and 18.8 µM (active).
In the case of `CC(=O)O[C@]1(C(C)=O)CC[C@H]2[C@@H]3C[C@H](C)C4=CC(=O)CC[C@]4(C)[C@H]3CC[C@@]21C`, the Potency entry in [2], in [17], in assay [15], in assay [3], in assay [4] and in assay [5] was “inactive” throughout. Further, the Potency entry in assay [6], in [7], in [8], in assay [10], in [11] and in assay [12] was “inactive” in each case.
For `CC(COc1ccccc1)N(CCCl)Cc1ccccc1` (configuration not stated), the Potency entry in assay [2], in assay [3], in assay [4], in assay [5], in [7] and in [14] was “inactive” throughout. For the same molecule, the Potency entry in assay [11] and in assay [12] was “inactive” each time. The Potency in [10] is 61.1 µM (active) and inactive.
